According to PubChem BioAssay (NCATS):
Inconclusive results are not listed. A call without a number means that no potency is given here. Calls of active or inactive are those of the source. Calls come from the whole dose curve; as a rule, active = well fitted inhibition curve with a large enough effect; inconclusive = small, poorly fitted or top-dose-only effect; inactive = no such curve, though single readings can be large or run the other way.

test: Counterscreen for APE1 Inhibitors: Fluorescent Dye Displacement Validation Assay (AID 1707); settings: fluorescent dye displacement from DNA; series mostly up to 57.1 µM
Excerpt: In order to distinguish true inhibitors of DNA-processing enzymes from promiscuous DNA-binding compounds among screening assay hits, we developed a homogeneous and miniaturized assay based on fluorescent dye displacement test as originally described by Tse and Boger (Accounts of Chemical Research (2004) 37: 61-69). The assay is based on the strong enhancement of fluorescence when Thiazole Orange (ThO) binds to double-stranded DNA: conversely, in the presence of a DNA-binding compound, Thiazole Orange is displaced from the DNA and its fluorescence is reduced.
Buffer. 50 mM Tris-HCl (pH7.5) containing 50mM NaCl, 2 mM MgCl2, and 0.01% Tween-20.
Buffer containing 250 nM ThO in columns 3 and 4 as negative control (no dsDNA).
Reaction mixture: 250 nM ThO and 50 nM dsDNA at final concentration dispensed throughout the plate: in columns 1, 2, 5-48. Column 1 is neutral (100% activity).
5''TAMRA- TC ACC FTC GTA CGA CTC
3'' AG TGG GAG CAT GCT GAG
where F denotes tetrahydrofuran.
Control: Pintool transfer of control compound WB64 (W4761, Sigma-Aldrich) to column 2 of all assay plates as a two-fold 16-point dilution in duplicate (concentration range 5.75 uM - 0.175 nM).
Four uL of reaction mixtures were dispensed to 1536-well Greiner black solid bottom plates. Compounds (23 nL) were transferred […] in order to measure the endpoint fluorescence using 480 nm excitation and 540 nm emission fluorescence protocol.

Structure (SMILES)	Potency
CN(C)c1nc2c(Br)c(Br)c(Br)c(Br)c2[nH]1	inactive
COc1cc2c(CCNC(C)=O)c[nH]c2cc1Cl	inactive
O=C(O)CNC(=O)C(CS)Cc1ccccc1 (stereo not given)	inactive
S=C(S)OC1CC2CC1C1CCCC21 (stereo not given)	inactive
Cc1ccccc1CNc1ncnc2c1ncn2C1OC(CO)C(O)C1O (stereo not given)	inactive
CC(C)NCC(O)COc1cccc2ccccc12 (stereo not given)	inactive
O=C(O)CC1CCCc2ccccc2C1O (stereo not given)	inactive
N.N.O=C(O)C1(C(=O)O)CCC1.[Pt]	inactive
Cn1cc(C2=C(c3ccc(Cl)cc3Cl)C(=O)NC2=O)c2ccccc21	inactive
CCCCCCCCCCCCCCCCCC(=O)OC(CC(=O)O)C[N+](C)(C)C (stereo not given)	inactive
Fc1ccc(C(OCCCc2cnc[nH]2)c2ccc(F)cc2)cc1	inactive
O=C1NC(O)=NC1(c1ccccc1)c1ccccc1	inactive
CC1CN(S(=O)(=O)c2cccc3cnccc23)CCN1 (stereo not given)	inactive
O=C1C(SCCO)=C(SCCO)C(=O)c2ccccc21	inactive
CC(C)(C)NCC(O)COc1nsnc1N1CCOCC1 (stereo not given)	inactive
COc1cc(OC)c(/C=C2/C(=O)Nc3ccccc32)c(OC)c1	inactive
CCCCCC(O)c1cccc(OCc2ccc3ccccc3n2)c1 (stereo not given)	inactive
CN=c1nc(-c2ccccc2)n(-c2ccccc2)s1	inactive
O=C(Nc1cccc(C(=O)Nc2ccc(S(=O)(=O)O)c3cc(S(=O)(=O)O)cc(S(=O)(=O)O)c23)c1)Nc1cccc(C(=O)Nc2ccc(S(=O)(=O)O)c3cc(S(=O)(=O)O)cc(S(=O)(=O)O)c23)c1	inactive
C[C@@H](NC(=O)/C(C#N)=C/c1ccc(O)c(O)c1)c1ccccc1	inactive

Structure (SMILES)	Potency
O=C(O)[C@@H]1C[C@@H](C(=O)O)N1	inactive
CCCCCCCCCCCCCCCC(=O)OC(CC(=O)O)C[N+](C)(C)C (stereo not given)	inactive
Oc1cc2c(cc1O)CN(C(=S)NCCc1ccc(Cl)cc1)CCC2	inactive
CN(C)CCC(c1ccc(Cl)cc1)c1ccccn1 (stereo not given)	inactive
Clc1ccc(N2CCN(Cc3c[nH]c4ncccc34)CC2)cc1	inactive
C[C@@H](CN1CCC(Cc2ccccc2)CC1)[C@@H](O)c1ccc(O)cc1	inactive
O=C(O)c1cc([N+](=O)[O-])ccc1NCCCc1ccccc1	inactive
O=C(Nc1ccccc1)c1cc([N+](=O)[O-])ccc1Cl	inactive
O=C(O)/C=C/C(O)c1ccc(Cl)cc1 (stereo not given)	inactive
CC(=O)SCC[N+](C)(C)C	inactive
O=c1[nH]c2cc([N+](=O)[O-])c([N+](=O)[O-])cc2[nH]c1=O	inactive
C#CCN1C(C)=C(C(=O)OC)C(c2cccc([N+](=O)[O-])c2)C(C(=O)OCC)=C1C (stereo not given)	inactive
CC1(C)CCC=[N+]1[O-]	inactive
CCN1/C(=C/C(C)=O)Sc2ccc(OC)cc21	inactive
CN1CCc2cc(NC(=O)Nc3cccnc3)ccc21	inactive
OCC1O[C@H](O)C(Cl)C(O)C1O (stereo not given in full)	inactive
CC(C)Cc1ccc([C@H](C)C(=O)O)cc1	inactive
CCCCN1CCC(n2c(=O)[nH]c3ccccc32)CC1	inactive
Cc1cc(NC(=O)Nc2ccc3c(ccn3C)c2)sn1	inactive
NCCCCC(=O)O	inactive
